# Sampled rows, rich in hits. Any-hit rate of the full collection: about 3.4%.
# HSF-1 act: increases HSF-1 driven luciferase reporter signal | NIH3T3-HGL HSF-1 luciferase reporter, MG132, 8 h; 100% = twice DMSO control signal | activation, % at 9 µM | 300,000 tested, 1.7% active | AID 504408;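 active means mean replicate activation of at least 50% with a set share of replicates each reaching 50%; inconclusive means only one of those two conditions met; inactive means mean below 50% and too few replicates reaching it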
# Vif imaging: inhibitors of HIV Vif. AID 602346. HEK293T cells, Vif self-association by quenched fluorescence, imaging, 24 h. 340,000 tested, 0.35% active. inhibition, % at 7.49 µM; in the data active means inhibition above about 50%, passing the limit was not always enough; inconclusive means no clear call, values can overlap the other calls; inactive means below about 31%
# HSF1 inh: HSF1 inhibition; NIH3T3-HGL HSE-luciferase, MG132-induced, luminescence 8 h; hits give low values; activity change, negative = inhibition, % at 7.5 µM (by protocol); 300,000 tested, 0.77% active;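 active means more than half of replicate wells show activity change below -50%, luminescence cut by over half; inconclusive means some wells, but at most half, below -50%; inactive means no replicate well below -50%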;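 further: luciferase reports HSF-1 transcriptional activity via heat shock element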
# esBAF inh: SWI/SNF esBAF complex inhibition | AID 602393 | mouse ES cells, Bmi1-luciferase knock-in reporter, 24 h; 100% = twice the neutral-well signal | 350,000 tested, 2% active | reporter increase, % at 12.5 µM; in the data active means activation above about 40%; inconclusive means no clear call, values can overlap the other calls;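 further: a rise in the Bmi1 reporter signal indicates esBAF inhibition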
# Numbers stand for hits; 0 = inactive; ? = inconclusive; - = no result shown.
SMILES,HSF-1 act,Vif imaging,HSF1 inh,esBAF inh
N#C/C(=C\c1c[nH]c2ccccc12)C(=O)NC1CCCC1,0,0,0,0
COc1ccc(CCN2CC(C(=O)NCc3cc(C)on3)CCC2=O)cc1 (centres undefined),74.1,0,0,0
CN1CCN(/N=C/c2nc(-c3ccc(Cl)cc3)n3ccccc23)CC1,0,0,0,-
O=C(CSc1nc2ccccc2c2nc3ccccc3n12)NCc1ccco1,103,0,0,0
O=C(OCCc1cc2ccccc2c(=O)o1)c1cccs1,-,0,-,74.6
CCOC(=O)c1cc(-c2ccccc2)sc1NC(=O)COC(=O)c1ccc(Cl)c(S(N)(=O)=O)c1,0,0,0,-
C[C@@H]1CN([C@H](C)CO)C(=O)c2cc(NC(=O)c3ccccc3)ccc2O[C@@H](C)CCCCO[C@@H]1CN(C)C(=O)Cc1ccccc1,-,-,-,0
CC(Cc1ccco1)NC(=O)c1ccc(C(F)(F)F)cc1 (centres undefined),66,0,0,0
COc1cc2c(cc1NCc1ccccn1)oc1ccccc12,0,0,0,45
CC(Oc1ccc(F)cc1Br)c1nc2ccccc2c(=O)[nH]1 (centres undefined),65.5,0,0,0
O=C(C[C@H]1CC[C@@H](NC(=O)Nc2ccc3c(c2)OCO3)[C@H](CO)O1)NCc1ccc(F)cc1,-,-,-,0
Oc1ccc(Br)cc1-c1cc(-c2ccccc2Cl)[nH]n1,0,0,0,-
O=C(c1ccncc1)N1C[C@@H]2[C@H](c3ccccc31)[C@@H](CO)N2C(=O)Nc1ccc(F)cc1,-,-,-,0
Clc1ccc(Nc2ncnc3ccc(Br)cc23)cc1,0,0,0,0
COc1cccc(-c2c(C#N)c(N)nc3c2c(C)nn3-c2ccccc2)c1O,63,0,0,0
CC(C)NC(=O)N(C)C[C@H]1Oc2ccc(NC(=O)c3ccncc3)cc2CC(=O)N([C@H](C)CO)C[C@@H]1C,-,-,-,0
S=C(c1ccc(-c2ccccc2Cl)o1)N1CCCCC1,0,0,0,-
Cc1ccc(Nc2nc(N)nc(CSc3ncccn3)n2)cc1,66.0,0,0,0
CCOc1cc(NC(=O)CC(C)C)c(OCC)cc1NC(=O)CCn1nnc2ccccc21,56.9,0,0,0
CCOC(=O)c1ccc(NC(=O)N2CCN(S(C)(=O)=O)CC2)cc1,0,0,-53.0,0
O=C(NC1CCCCC1)c1cc(-c2cccs2)on1,0,0,0,45
Cn1cc(CCNC(=O)c2ccc3nc(Cc4ccccc4F)oc3c2)cn1,0,0,0,75
NS(=O)(=O)c1ccc(NC(=O)c2ccc(OCC3CCCO3)cc2)cc1 (centres undefined),-,0,-,0
c1ccc(SCc2nc3ccccc3s2)nc1,0,0,0,0
Cc1nn(C)cc1NC(=O)C[C@@H]1CC[C@@H]2[C@H](COc3ccc(NC(=O)Nc4cccc(Cl)c4)cc3C(=O)N2C)O1,-,-,-,0
SMILES,HSF-1 act,Vif imaging,HSF1 inh,esBAF inh
CCOc1ccc2nc(N3CCC(C(=O)Nc4nnc(CC)s4)CC3)sc2c1,0,0,0,48
CCC1CCCCN1S(=O)(=O)c1ccc(NC(=O)c2nc(S(C)(=O)=O)ncc2Cl)cc1 (centres undefined),0,0,-83.6,0
C=CCN=C1NN=C(c2ccc3c(c2)OCCO3)CS1,0,0,-56,0
CCCN1C[C@H](C)[C@@H](OC)CN(C)C(=O)c2cc(NC(=O)CC)ccc2OC[C@H]1C,-,-,-,0
O=C(CCl)N1c2ccccc2Oc2ccc3ccccc3c21,-,0,-,50
Cc1ccc(Cn2ncc(Cl)c(Cl)c2=O)cc1,0,0,0,-
Nc1cc(Cl)ccc1C(=O)OCC(=O)NCc1cccs1,-,0,-,52.7
CC(C)CC#Cc1cnc2c(c1)C(=O)N([C@@H](C)CO)C[C@H](C)[C@@H](CN(C)C(=O)Cc1ccncc1)O2,-,-,-,0
O=C(C[C@H]1CC[C@@H]2[C@H](COC[C@@H](O)CN2C(=O)C2CC2)O1)NCc1ccncc1,-,-,-,0
C[C@@H]1CCCCO[C@H](CN(C)C(=O)c2ccccc2)[C@@H](C)CN([C@@H](C)CO)C(=O)c2cc(N(C)C)ccc2O1,-,-,-,0
C[C@@H]1CN([C@@H](C)CO)C(=O)c2cc(C3=CCCC3)cnc2O[C@H]1CN(C)S(=O)(=O)c1cn(C)cn1,-,-,-,0
C[C@H]1CN([C@@H](C)CO)S(=O)(=O)c2ccc(-c3ccccc3)cc2O[C@H]1CN(C)C(=O)c1ccccc1F,-,-,-,0
COCCN(Cc1nc(-c2ccc(-c3ccccc3)cc2)oc1C)C(C)C,0,0,0,65
Cc1noc(C)c1NC(=O)N(C)C[C@@H]1Oc2ccc(NS(=O)(=O)c3cccs3)cc2CC(=O)N([C@H](C)CO)C[C@H]1C,-,-,-,0
CCOc1cc(-c2ccccc2)nc(N)n1,0,-,0,46.6
CCOC(=O)c1nnc(-c2ccccc2)nc1Sc1ccccc1Cl,159.4,0,0,0
COc1cc(/C=N\NC(C)=O)ccc1OC/C=C/c1ccccc1,0,0,0,0
COC(C(=O)Nc1ccc(S(=O)(=O)Nc2cccc3ccccc23)cc1)c1ccccc1 (centres undefined),55,0,0,-
O=c1c2ccccc2ncn1CCOc1ccccc1[N+](=O)[O-],0,0,0,67.1
O=C(COC(=O)C1=COCCO1)Nc1ccc2c(c1)OCO2,0,0,-63,0
Nc1cccc(-c2nc3ccccc3[nH]2)c1,0,0,0,62
CN(C)C(=O)C[C@@H]1C[C@H]2c3cc(NC(=O)C4CCC4)ccc3O[C@H]2[C@H](CO)O1,-,-,-,0
O=C([C@H]1[C@H](CO)[C@H]2Cn3c(cccc3=O)[C@H]2N1Cc1cc(F)ccc1F)N1CCOCC1,-,-,-,0
C[C@@H]1CN([C@@H](C)CO)C(=O)c2cc(NC(=O)c3ccccc3)ccc2O[C@@H](C)CCCCO[C@H]1CN(C)Cc1ccc(C(F)(F)F)cc1,-,-,-,0
C[C@@H]1CCCCO[C@@H](CN(C)C(=O)Nc2ccccc2)[C@H](C)CN([C@@H](C)CO)C(=O)c2cc(NS(=O)(=O)c3ccc(F)cc3)ccc2O1,-,-,-,0
SMILES,HSF-1 act,Vif imaging,HSF1 inh,esBAF inh
CSc1ccc(/C=N\Nc2nncn2N)cc1,95,0,0,0
CCc1cc(=O)[nH]c(SCCc2ccccc2)n1,0,0,0,0
O=C(NC1CCCCC1)c1ccc2ccccc2c1,-,-,-,56
COc1ccc(CN(C)C[C@H]2OCCCC[C@H](C)Oc3ccc(NC(=O)Nc4ccccc4)cc3C(=O)N([C@H](C)CO)C[C@@H]2C)cc1,-,-,-,0
O=C(CSc1nnc(C2CCCCC2)o1)Nc1ccccc1Cl,0,0,0,62
COc1ccc(N(CC(=O)NCc2ccc(F)cc2)C(=O)Cn2nnc(-c3ccc(C)o3)n2)cc1OC,0,0,-87.0,0
COc1ccccc1NC(=O)Nc1nc(CC(=O)Nc2ccc(N(C)C)cc2)cs1,0,0,0,51
O=C(Nc1ccccc1)C1=C(N2CCOCC2)/C(=C/c2cccnc2)CC1,0,0,0,42
COc1ccc2c(c1)CCc1c-2n[nH]c1C(=O)NCCC(C)C,51,0,0,0
O=C(C[C@H]1CC[C@@H]2[C@H](COC[C@@H](O)CN2Cc2ccncc2)O1)NCC1CC1,-,-,-,0
C[C@H](CO)N1C[C@H](C)[C@@H](CN(C)Cc2ccccc2)Oc2ncc(C#CCN(C)C)cc2C1=O,-,-,-,0
c1ccc(-n2ncc3c(NC4CCCCCC4)ncnc32)cc1,0,0,0,55
CCN(CC(=O)c1c(N)n(C)c(=O)n(C)c1=O)c1cccc2ccccc12,85,0,0,0
O=C(Cc1ccccc1)Nc1nc(-c2cccs2)cs1,0,0,0,65.4
